Experimental data: ChEMBL document CHEMBL4513141, “CO-ADD screening of NIH (USA) - Clinical Collection” (2021)
Results with a measured potency or affinity are listed apart.

Columns and labels:
[1] = system: Staphylococcus aureus; details: Concentration 20 uM; ASSAY_TEST Inhibition of Bacterial Growth; detection method Absorption (OD600); MEDIA CAMHB; plate type 384well; NBS; CORNING #3640; time 18 hr
[2] = system: Escherichia coli; details: Concentration 20 uM; ASSAY_TEST Inhibition of Bacterial Growth; detection method Absorption (OD600); MEDIA CAMHB; plate type 384well; NBS; CORNING #3640; time 18 hr

CCCN1CCCC[C@H]1C(=O)Nc1c(C)cccc1C.Cl [ROPIVACAINE HYDROCHLORIDE]
Inhibition [1]: 13.36%
Inhibition [2]: 1.04%

CN1C(C(=O)Nc2ccccn2)=C(O)c2ccccc2S1(=O)=O.O
Inhibition [1]: 15.17%
Inhibition [2]: -5.74%

C#C[C@]1(O)CC[C@H]2[C@@H]3CCC4=CC(=O)CC[C@@H]4[C@H]3CC[C@@]21CC [LEVONORGESTREL]
Inhibition [1]: 8.4%
Inhibition [2]: 3.88%

CC1CC2C3CCC4=CC(=O)C=CC4(C)[C@@]3(Cl)C(O)CC2(C)C1(O)C(=O)CO (stereo partly drawn)
Inhibition [1]: 12.42%
Inhibition [2]: 5.77%

CN(C/C=C/C#CC(C)(C)C)Cc1cccc2ccccc12.Cl [TERBINAFINE HYDROCHLORIDE]
Inhibition [1]: 10.26%
Inhibition [2]: 3%

C[C@@H](O)[C@H]1C(=O)N2C(C(=O)O)=C(S[C@@H]3CN[C@H](C(=O)N(C)C)C3)[C@H](C)[C@H]12 [MEROPENEM]
Inhibition [1]: -14.17%
Inhibition [2]: 7.87%

NC(=O)c1cccnc1 [NIACINAMIDE]
Inhibition [1]: 11.51%
Inhibition [2]: 3.02%

COC(=O)[C@H](c1ccccc1Cl)N1CCc2sccc2C1 [CLOPIDOGREL]
Inhibition [1]: 12.7%
Inhibition [2]: -0.51%

CC[C@H](C)C(=O)O[C@H]1C[C@@H](C)C=C2C=C[C@H](C)[C@H](CC[C@@H]3C[C@@H](O)CC(=O)O3)[C@H]21 [LOVASTATIN]
Inhibition [1]: 9.76%
Inhibition [2]: 0.96%

CC(=O)O[C@]1(C(C)=O)CC[C@H]2[C@@H]3C=C(C)C4=CC(=O)CC[C@]4(C)[C@H]3CC[C@@]21C [MEGESTROL ACETATE]
Inhibition [1]: 14.19%
Inhibition [2]: 0.92%

CC(C(=O)O)c1cccc(C(=O)c2ccccc2)c1 (stereo not drawn) [KETOPROFEN]
Inhibition [1]: 6.88%
Inhibition [2]: -2.29%

COc1ccc(C2CNC(=O)C2)cc1OC1CCCC1 (stereo not drawn) [ROLIPRAM]
Inhibition [1]: 10.42%
Inhibition [2]: 5.39%

O=C([O-])c1cc(=O)c2c(OCC(O)COc3cccc4oc(C(=O)[O-])cc(=O)c34)cccc2o1.[Na+].[Na+] [CROMOLYN SODIUM]
Inhibition [1]: 9.1%
Inhibition [2]: -1.24%

CN(C)CC/C=C1/c2ccccc2COc2ccc(CC(=O)O)cc21.Cl [OLOPATADINE HYDROCHLORIDE]
Inhibition [1]: -18.81%
Inhibition [2]: 1.13%

CN(C)CCC(c1ccc(Cl)cc1)c1ccccn1.O=C(O)/C=C\C(=O)O (stereo not drawn) [CHLORPHENIRAMINE MALEATE]
Inhibition [1]: -22.38%
Inhibition [2]: 7.3%

O=C1Nc2ccc(Cl)cc2[C@@](C#CC2CC2)(C(F)(F)F)O1 [EFAVIRENZ]
Inhibition [1]: 10.66%
Inhibition [2]: -2.05%

COc1ccc([C@@H]2Sc3ccccc3N(CCN(C)C)C(=O)[C@@H]2OC(C)=O)cc1.Cl [DILTIAZEM HYDROCHLORIDE]
Inhibition [1]: 12.74%
Inhibition [2]: 5.44%

CCC[C@@H]1C[C@@H](C(=O)N[C@@H]([C@H]2O[C@H](SC)[C@H](O)[C@@H](O)[C@H]2O)[C@@H](C)O)N(C)C1.Cl.O [LINCOMYCIN HYDROCHLORIDE]
Inhibition [1]: 20.41%
Inhibition [2]: 6.86%

CC1(C)O[C@@H]2[C@@H](CO[C@@]3(COS(N)(=O)=O)OC(C)(C)O[C@@H]23)O1 [TOPIRAMATE]
Inhibition [1]: 3.5%
Inhibition [2]: 6.36%

CCCCC[C@H](O)/C=C/[C@H]1[C@H](O)CC(=O)[C@@H]1CCCCCCC(=O)O [ALPROSTADIL]
Inhibition [1]: 3.1%
Inhibition [2]: 6.55%

Cl.c1ccc(CC2=NCCN2)cc1 [TOLAZOLINE HYDROCHLORIDE]
Inhibition [1]: 7.13%
Inhibition [2]: 4.19%

CC1(C)S[C@@H]2[C@H](NC(=O)[C@H](N)c3ccc(O)cc3)C(=O)N2[C@H]1C(=O)O [AMOXICILLIN]
Inhibition [1]: 15.09%
Inhibition [2]: 7.14%

CCOC(=O)O[C@]1(C(=O)OCCl)CC[C@H]2[C@@H]3CCC4=CC(=O)C=C[C@]4(C)[C@H]3[C@@H](O)C[C@@]21C [LOTEPREDNOL ETABONATE]
Inhibition [1]: -21.62%
Inhibition [2]: 4.07%

CC1Cc2ccccc2N1NC(=O)c1ccc(Cl)c(S(N)(=O)=O)c1 (stereo not drawn) [INDAPAMIDE]
Inhibition [1]: 5.44%
Inhibition [2]: -0.79%

OCCN1C[C@H](O)[C@@H](O)[C@H](O)[C@H]1CO [MIGLITOL]
Inhibition [1]: 16.69%
Inhibition [2]: 5.82%

CC[C@@H]1C(=O)OC[C@@H]1Cc1cncn1C.Cl [PILOCARPINE HYDROCHLORIDE]
Inhibition [1]: 15.92%
Inhibition [2]: 5.77%

CCCCCCCCCCC[C@@H](C[C@@H]1OC(=O)[C@H]1CCCCCC)OC(=O)[C@H](CC(C)C)NC=O [ORLISTAT]
Inhibition [1]: 11.59%
Inhibition [2]: -4.78%

O=C(O)CCc1nc(-c2ccccc2)c(-c2ccccc2)o1 [OXAPROZIN]
Inhibition [1]: 10.43%
Inhibition [2]: 2.77%

CCN(CC)C(=O)[C@]1(c2ccccc2)C[C@@H]1CN.Cl [1R,2S-MILNACIPRAN HYDROCHLORIDE]
Inhibition [1]: 5.25%
Inhibition [2]: 4.64%
